# Data as given in PubChem BioAssay (Tox21).
# Results filed as inconclusive are left out. Unmarked numbers belong to inactive results. Calls follow the shape of the dose curve; as a rule, active = well fitted activation curve with a large enough effect in the repeat runs; inconclusive = weak or mixed curves; inactive = flat fitted curve, though single readings scatter.
# Assay: A CellTox Green Cytotoxicity Assay to monitor cytotoxicity in HepG2 cells - 16 hour (AID 1224876); also: nearly all actives have a fitted effect of over 45% in size
# Conditions: CellTox Green fluorescence; series mostly up to 76.8 µM; cytotoxicity increase: at the top concentration
# How it was run: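 Fluorescent DNA-binding dye, 600 HepG2 cells/well, 5 h preincubation then compound in DMSO; same plates read at 0–40 h, 37 C.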
# % is scaled to controls: 0 for no effect and ±100 for the full control effect.
row,SMILES,cytotoxicity increase
1,c1ccc(CNc2ncnc3c2ncn3C2CCCCO2)cc1 (centres undefined),-1.65%
2,CC(C)(C)C1(CCc2ccc(Cl)cc2)CO1 (centres undefined),20.4%
3,O=C1OC[C@H](Cc2cccc(O)c2)[C@H]1Cc1cccc(O)c1,-4.75% [at 35.3 µM]
4,Nc1ccc(NC(=O)c2ccc(N)cc2)cc1,-0.134%
5,O=C(O)CCCc1c[nH]c2ccccc12,12.3%
6,CC[C@@H](CO)NCCN[C@@H](CC)CO,-1.6% [at 35.3 µM]
7,CC(C)(C)C(O)/C=C/c1ccc2c(c1)OCO2 (centres undefined),-0.183% [at 35.3 µM]
8,C/C(C=O)=C\c1ccccc1,-0.164%
9,CCO[Si](C)(CCCOCC1CO1)OCC (centres undefined),-2.89%
10,ClC1=C(Cl)C1(Cl)Cl,0.785%
11,COc1ccc(-c2cc(C(F)F)nn2-c2ccc(S(N)(=O)=O)cc2)cc1F,7.58% [at 35.3 µM]
12,CC(=O)N[C@@H](Cc1ccc(O)cc1)C(=O)O,-6% [at 35.3 µM]
13,Cc1ccc(Nc2c(F)cccc2Cl)c(CC(=O)O)c1,3.74% [at 35.3 µM]
14,C=Cc1ccc(OC(C)=O)cc1,4.98%
15,CCCOC(=O)c1c(Cl)c(Cl)c(Cl)c(Cl)c1C(=O)OCCC,3.85%
16,COc1ccc(/C=C/C(=O)c2ccc(OC)cc2OC)cc1,4.81% [at 35.3 µM]
17,Nc1ccc(N=Nc2ccc(N)cc2)cc1,-11.2% [at 35.3 µM]
18,CC1=C2[C@@H]([C@H](C)CC[C@H]2/C=C(\C)C(=O)O)[C@H](O)C1,-3.09%
19,CNCc1ccc(NC(=O)c2c[nH]c3c2C(=O)CCC3)cc1,-0.95%
20,O=C1CC[C@@H](C(=O)O)N1,-3.25% [at 35.3 µM]
21,C=CC(=O)O,1.05% [at 35.3 µM]
22,COc1cc(NC(C)CCCN)c2ncccc2c1 (centres undefined),0.929% [at 35.3 µM]
23,O=C(O)/C=C/c1ccc(O)c(O)c1,14.4%
24,COc1cc(NS(=O)(=O)c2ccc(N)cc2)nc(C)n1,-11.7% [at 35.3 µM]
